“And” between values parts separate entries of the source, which are not always exact repeats. Identical values can stand only once. Out of some 5,500 compounds screened, about 2,000 (36%) were called active. Not shown: some 18% with an inconclusive outcome. Rule as the data show it: active = normalized growth mostly below about 0.91 (no sharp cut-off); inconclusive = no clear call, values can overlap the other calls; inactive = mostly above about 0.92. This is one part of the list.
Assay: chemical genetic growth profiling, strain panel (AID 1159580);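 also: tested at 20 µM; growth read once vehicle control cultures reached saturation at 30 °C; 1 = growth at the plate median or of vehicle wells; lower values mean less growth of the strain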
Settings: S. cerevisiae deletion strains, growth OD

Measured: normalized growth

CCOC([O-])=Nc1c[n+](N2CCOCC2)no1
inactive: locus YAL013W, strain DEP1, stronger effect = lower value 1.01 | locus YAL021C, strain ccr4, stronger effect = lower value 0.994 | locus YAL026C, strain drs2, stronger effect = lower value 0.999 | locus YAL030W, strain snc1, stronger effect = lower value 0.991 | locus YBL061C, strain skt5, stronger effect = lower value 0.997 | locus YBR009C, strain hhf1, stronger effect = lower value 0.997 | locus YBR021W, strain FUR4, stronger effect = lower value 1.03 | locus YBR023C, strain chs3, stronger effect = lower value 0.986 | locus YBR171W, strain sec66, stronger effect = lower value 1 | locus YBR229C, strain ROT2, stronger effect = lower value 1.01 | locus YBR231C, strain swc5, stronger effect = lower value 0.997 | locus YBR279W, strain paf1, stronger effect = lower value 1.01 | locus YCL011C, strain gbp2, stronger effect = lower value 0.996 | locus YCL016C, strain dcc1, stronger effect = lower value 0.978 | locus YCL029C, strain bik1, stronger effect = lower value 0.991 | locus YCL061C, strain MRC1, stronger effect = lower value 0.998 | locus YCL069W, strain vba3, stronger effect = lower value 0.996 | locus YCR088W, strain abp1, stronger effect = lower value 0.999 | locus YDL005C, strain med2, stronger effect = lower value 0.993 | locus YDL035C, strain GPR1, stronger effect = lower value 1.03 | locus YDL040C, strain nat1, stronger effect = lower value 1 | locus YDL074C, strain BRE1, stronger effect = lower value 1.04 | locus YDL101C, strain DUN1, stronger effect = lower value 1.02 | locus YDL134C, strain PPH21, stronger effect = lower value 1.01 | locus YDL185W, strain tfp1, stronger effect = lower value 0.984 | locus YDL192W, strain arf1, stronger effect = lower value 0.998 | locus YDR001C, strain nth1, stronger effect = lower value 0.993 | locus YDR069C, strain doa4, stronger effect = lower value 1 | locus YDR101C, strain arx1, stronger effect = lower value 0.972 | locus YDR137W, strain rgp1, stronger effect = lower value 1.01 | locus YDR150W, strain NUM1, stronger effect = lower value 1.02 | locus YDR159W, strain sac3, stronger effect = lower value 0.993 | locus YDR162C, strain NBP2, stronger effect = lower value 1.01 | locus YDR195W, strain ref2 1 | locus YDR297W, strain sur2, stronger effect = lower value 1 | locus YDR318W, strain mcm21, stronger effect = lower value 0.99 | locus YDR334W, strain swr1, stronger effect = lower value 0.984 | locus YDR335W, strain msn5, stronger effect = lower value 0.991 | locus YDR388W, stronger effect = lower value 0.997 | locus YDR392W, strain spt3, stronger effect = lower value 0.927 | locus YDR502C, strain sam2, stronger effect = lower value 0.988 | locus YEL003W, strain gim4, stronger effect = lower value 1 | locus YEL037C, strain rad23, stronger effect = lower value 0.993 | locus YEL061C, strain CIN8 (second series), stronger effect = lower value 1 | locus YEL061C, strain CIN8, stronger effect = lower value 1.01 | locus YER015W, strain faa2, stronger effect = lower value 0.979 | locus YER016W, strain bim1, stronger effect = lower value 1.01 | locus YER110C, stronger effect = lower value 0.984 | locus YER111C, strain swi4, stronger effect = lower value 0.979 | locus YER155C, strain BEM2 (second series), stronger effect = lower value 0.984 | locus YER155C, strain BEM2, stronger effect = lower value 1 | locus YER167W, strain BCK2, stronger effect = lower value 1.01 | locus YFR010W, strain ubp6, stronger effect = lower value 0.986 | locus YGL078C, strain dbp3, stronger effect = lower value 0.987 | locus YGL086W, strain mad1, stronger effect = lower value 1 | locus YGL167C, strain pmr1, stronger effect = lower value 1 | locus YGL173C, strain kem1, stronger effect = lower value 0.994 | locus YGL227W, strain vid30, stronger effect = lower value 0.993 | locus YGL240W, strain doc1, stronger effect = lower value 1.01 | locus YGL248W, strain PDE1, stronger effect = lower value 1.01 | locus YGL253W, strain hxk2, stronger effect = lower value 0.993 | locus YGR078C, strain PAC10, stronger effect = lower value 1 | locus YGR135W, strain pre9, stronger effect = lower value 0.986 | locus YGR229C, strain SMI1, stronger effect = lower value 1.02 | locus YGR252W, strain gcn5, stronger effect = lower value 1.01 | locus YHR013C, strain ard1, stronger effect = lower value 0.985 | locus YHR027C, strain rpn1, stronger effect = lower value 0.987 | locus YHR030C, strain SLT2, stronger effect = lower value 1.01 and 1.02 | locus YHR079C, strain IRE1 (second series), stronger effect = lower value 1 | locus YHR079C, strain IRE1, stronger effect = lower value 1.03 | locus YHR094C, strain hxt1, stronger effect = lower value 0.998 | locus YHR129C, strain ARP1, stronger effect = lower value 1.01 | locus YHR142W, strain chs7, stronger effect = lower value 0.992 | locus YHR200W, strain rpn10, stronger effect = lower value 0.995 | locus YIL066C, strain RNR3, stronger effect = lower value 1.01 | locus YIL073C, strain SPO22, stronger effect = lower value 0.973 | locus YIL125W, strain kgd1, stronger effect = lower value 1 | locus YIR030C, strain dcg1, stronger effect = lower value 0.992 | locus YJL092W, strain hpr5, stronger effect = lower value 0.992 | locus YJL095W, strain BCK1 (second series), stronger effect = lower value 0.994 | locus YJL095W, strain BCK1, stronger effect = lower value 1 and 1.03 | locus YJL115W, strain asf1, stronger effect = lower value 0.982 | locus YJL129C, strain trk1, stronger effect = lower value 0.997 | locus YJL134W, strain LCB3, stronger effect = lower value 1.01 | locus YJL154C, strain vps35, stronger effect = lower value 0.99 | locus YJL164C, strain tpk1, stronger effect = lower value 0.989 | locus YJL166W, strain qcr8, stronger effect = lower value 0.991 | locus YJL168C, strain set2, stronger effect = lower value 1 | locus YJL187C, strain SWE1 (second series), stronger effect = lower value 1.01 | locus YJL187C, strain SWE1, stronger effect = lower value 1.01 | locus YJR043C, strain POL32, stronger effect = lower value 0.989 | locus YJR066W, strain TOR1, stronger effect = lower value 0.997

— PubChem BioAssay AID1159580 (chemical genetic matrix, 2015)
